Data on 27 compounds can be found in the supplement of paper PMC3414501.

Molecules are shown by their SMILES. Structures can show the parent of a compound that is named as a salt.

Assay [1] has as its system S. cerevisiae SK1 pCDA2-eGFP (USY613), sporulating. The assay is described as follows: CDA2-GFP sporulation assay sensitivity score (z-score vs DMSO controls); higher = stronger inhibition of sporulation, active = hit call of the paper.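 Further: active if sensitivity score above 5.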
Assay [2] relates to S. cerevisiae AD1-9 (efflux-pump deficient), vegetative growth in YPD. The assay is described as follows: growth sensitivity score (doubling time z-score vs DMSO controls); higher = slower growth, strongly negative scores also mark growth inhibition (complete suppression), active = hit call of the paper. Summed up: (§1)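 Yeast (Saccharomyces cerevisiae BY4741 and AD1-9) was grown in rich medium in microtiter plates from a starting OD600 of 0.065, with optical density read every 15 min over 24 hours. The growth sensitivity score was the difference between compound and solvent-only means, divided by the solvent-only standard deviation. Every experiment had eight solvent-only wells.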

Assay [3] relates to S. cerevisiae BY4741 (wild-type), vegetative growth in YPD. The assay is described as above. Put shortly: as §1
Where [4] appears, read: stock concentration (mM, diluted 1:100): 10.
Setting [5] is: stock concentration (mM, diluted 1:100): 9.7.
The mark [6] stands for this setting: stock concentration (mM, diluted 1:100): 10.1.
Where [7] appears, read: stock concentration (mM, diluted 1:100): 7.6.
The mark [8] stands for this setting: stock concentration (mM, diluted 1:100): 8.2.
Where [9] appears, read: stock concentration (mM, diluted 1:100): 8.9.

In the case of `C[C@]12CC[C@H]3[C@@H](CCC4=CC(=O)CC[C@@]43C)[C@@H]1CC[C@@H]2O` [Testosterone], the “CDA2-GFP sporulation assay sensitivity score” value in assay [1] (setting [4]) is 21.1 (active). Moreover, the growth sensitivity score in assay [2] (setting [4]) was 44.5 (active); in assay [3] (setting [4]), 4.61 (active).

As for `COc1cc2c(cc1OC)[C@@]13CCN4CC5=CCO[C@H]6CC(=O)N2[C@H]1[C@H]6[C@H]5C[C@H]43` [Brucine], the “CDA2-GFP sporulation assay sensitivity score” value in assay [1] (setting [4]) was -1.75 (inactive). Moreover, the growth sensitivity score in assay [2] (setting [4]) was -0.99 (inactive); in assay [3] (setting [4]), 0.41 (inactive).

Consider `CN1CCC(c2ccc(F)cc2)C(COc2ccc3c(c2)OCO3)C1` (centres undefined) [Methyl paroxetine], for which the “CDA2-GFP sporulation assay sensitivity score” value in assay [1] (setting [5]) is 0.37 (inactive). For the same compound, the growth sensitivity score was 35 (active) in assay [2] (setting [5]) and 2.48 (active) in assay [3] (setting [5]).

Take `CN1C(=O)CN=C(c2ccccc2)c2cc(Cl)ccc21` [Diazepam]: in assay [1] (setting [4]), the “CDA2-GFP sporulation assay sensitivity score” value is 4.97 (inactive). Also, the growth sensitivity score in assay [2] (setting [4]) is 5.55 (active); in assay [3] (setting [4]) it was 2.97 (active).

As for `CC[C@@H](C(N)=O)N1CCCC1=O` [Levetiracetam], in assay [1] (setting [6]), the “CDA2-GFP sporulation assay sensitivity score” value is 1.7 (inactive). The growth sensitivity score in assay [2] (setting [6]) was -2.51; in assay [3] (setting [6]), -1.26 (inactive).

As for `NC(=O)C[S+]([O-])C(c1ccccc1)c1ccccc1` (centres undefined) [Modafinil], the “CDA2-GFP sporulation assay sensitivity score” value in assay [1] (setting [4]) was -0.48 (inactive). For the same compound, the figures for the growth sensitivity score in assay [2] (setting [4]) and in assay [3] (setting [4]) were -1.24 (inactive) and -1.13 (inactive), respectively.

As for `CN1CC[C@]23CCCC[C@H]2[C@H]1Cc1ccc(O)cc13` [Levorphanol tartrate], the “CDA2-GFP sporulation assay sensitivity score” value in assay [1] (setting [7]) was -2.67 (inactive). In addition, the growth sensitivity score in assay [2] (setting [7]) was -1.11 (inactive); in assay [3] (setting [7]), -0.24 (inactive).

`COC(=O)N1CCN(C(=O)Cc2ccc(Cl)c(Cl)c2)C(CN2CCCC2)C1` (centres undefined): the “CDA2-GFP sporulation assay sensitivity score” value in assay [1] (setting [4]) is 3.34 (inactive). Also, the figures for the growth sensitivity score in assay [2] (setting [4]) and in assay [3] (setting [4]) were -1.16 (inactive) and -1.35 (inactive), respectively.

Regarding `C[C@H]1CCC[C@H](O)CCCCCc2cc(O)cc(O)c2C(=O)O1` [Zeranol], the “CDA2-GFP sporulation assay sensitivity score” value in assay [1] (setting [4]) is -2.75 (inactive). For the same compound, the growth sensitivity score in assay [2] (setting [4]) is 18.3 (active); in assay [3] (setting [4]), 1.77 (inactive).

As to `O=C(O)C(Cl)Cl` [Dichloroacetic acid], in assay [1] (setting [4]), the “CDA2-GFP sporulation assay sensitivity score” value is 1.21 (inactive). Further, the values for the growth sensitivity score in assay [2] (setting [4]) and in assay [3] (setting [4]) were 0.15 (inactive) and -0.8 (inactive), respectively.

On to `NCCc1ccccn1` [2-(2-aminoethyl)pyridine], for which the “CDA2-GFP sporulation assay sensitivity score” value in assay [1] (setting [4]) was -1.07 (inactive). In addition, the growth sensitivity score in assay [2] (setting [4]) was -0.62 (inactive); in assay [3] (setting [4]), -1.35 (inactive).

As for `C[N+]1(C)CCN(c2ccccc2)CC1` [Dimethylphenylpiperazinium Iodide], in assay [1] (setting [4]), the “CDA2-GFP sporulation assay sensitivity score” value was -0.6 (inactive). Besides, the figures for the growth sensitivity score in assay [2] (setting [4]) and in assay [3] (setting [4]) were -0.59 (inactive) and -0.67 (inactive), respectively.

Take `CN1C(=O)CN=C(c2ccccc2)c2cc([N+](=O)[O-])ccc21` [Nimetazepam]: the “CDA2-GFP sporulation assay sensitivity score” value in assay [1] (setting [4]) is -0.53 (inactive). Also, the growth sensitivity score in assay [2] (setting [4]) was 0.79 (inactive); in assay [3] (setting [4]), -0.45 (inactive).

Take `CCN(C(C)=O)c1cccc(-c2ccnc3c(C#N)cnn23)c1` [Zaleplon]: the “CDA2-GFP sporulation assay sensitivity score” value in assay [1] (setting [4]) was 6.36 (inactive). Further, the growth sensitivity score is -0.13 (inactive) in assay [2] (setting [4]) and -0.43 (inactive) in assay [3] (setting [4]).

As for `FC(F)(F)c1cccc(N2CCNCC2)c1`, the “CDA2-GFP sporulation assay sensitivity score” value in assay [1] (setting [4]) is 0.69 (inactive). The growth sensitivity score in assay [2] (setting [4]) was 2.22 (active); in assay [3] (setting [4]), 1.25 (inactive).

`COc1ccc2c(c1)[C@]13CCCC[C@@H]1[C@H](C2)N(C)CC3` [Dextromethorphan hydrobromide]: in assay [1] (setting [8]), the “CDA2-GFP sporulation assay sensitivity score” value is 14.1 (active). Also, the results for the growth sensitivity score in assay [2] (setting [8]) and in assay [3] (setting [8]) were -0.05 (inactive) and -0.39 (inactive), respectively.

As to `C[C@]12Cc3c[nH]nc3C[C@@H]1CC[C@@H]1[C@@H]2CC[C@@]2(C)[C@H]1CC[C@]2(C)O` [Stanozolol], the “CDA2-GFP sporulation assay sensitivity score” value in assay [1] (setting [4]) is -4.38 (inactive). The growth sensitivity score is 9.25 (active) in assay [2] (setting [4]) and 1.13 (inactive) in assay [3] (setting [4]).

Take `CNC1CC(c2ccc(Cl)c(Cl)c2)c2ccccc21` (centres undefined) [Indatraline]: in assay [1] (setting [4]), the “CDA2-GFP sporulation assay sensitivity score” value was 2.43 (inactive).

On to `Cc1nnc2n1-c1ccc(Cl)cc1C(c1ccccc1)=NC2` [Alprazolam], for which the “CDA2-GFP sporulation assay sensitivity score” value in assay [1] (setting [4]) is 0.37 (inactive). Moreover, the growth sensitivity score in assay [2] (setting [4]) was 5.38 (active); in assay [3] (setting [4]) it was 0.23 (inactive).

Regarding `O=C1Nc2ccc(Cl)cc2C(c2ccccc2Cl)=NC1O` (centres undefined) [Lorazepam], the “CDA2-GFP sporulation assay sensitivity score” value in assay [1] (setting [4]) was 5 (inactive). In addition, the growth sensitivity score in assay [2] (setting [4]) was 2.16 (active); in assay [3] (setting [4]) it was -0.91 (inactive).

As to `COc1ccc2[nH]cc(CCN)c2c1` [5-Methoxytryptamine], the “CDA2-GFP sporulation assay sensitivity score” value in assay [1] (setting [4]) was 3.61 (inactive). The growth sensitivity score in assay [2] (setting [4]) was -1.13 (inactive); in assay [3] (setting [4]) it was 0.09 (inactive).

For `C#CCN(C)[C@H](C)Cc1ccccc1` [Selegiline], the “CDA2-GFP sporulation assay sensitivity score” value in assay [1] (setting [4]) is -0.13 (inactive). For the same compound, the growth sensitivity score in assay [2] (setting [4]) was -1.83 (inactive); in assay [3] (setting [4]), 0.07 (inactive).

Turning to `COc1ccc(CCN)cc1OC` [Homoveratrylamine], in assay [1] (setting [4]), the “CDA2-GFP sporulation assay sensitivity score” value was -0.12 (inactive). Also, the results for the growth sensitivity score in assay [2] (setting [4]) and in assay [3] (setting [4]) were -1.46 (inactive) and -1.07 (inactive), respectively.

Take `NC(=O)OCCCc1ccccc1` [Phenprobamate]: in assay [1] (setting [6]), the “CDA2-GFP sporulation assay sensitivity score” value was -0.41 (inactive). Further, the growth sensitivity score is -0.54 (inactive) in assay [2] (setting [6]) and 0.48 (inactive) in assay [3] (setting [6]).

On to `C[C@]12CC[C@H]3[C@@H](CCC4=CC(=O)CC[C@@H]43)[C@@H]1CC[C@@H]2O` [19-Nortestosterone], for which the “CDA2-GFP sporulation assay sensitivity score” value in assay [1] (setting [4]) is 1.91 (inactive). In addition, the figures for the growth sensitivity score in assay [2] (setting [4]) and in assay [3] (setting [4]) were 5.3 (active) and 2.24 (active), respectively.

For `COc1ccc(C(CN(C)C)C2(O)CCCCC2)cc1` (centres undefined) [Venlafaxine hydrochloride], in assay [1] (setting [9]), the “CDA2-GFP sporulation assay sensitivity score” value was -0.02 (inactive). Moreover, the growth sensitivity score in assay [2] (setting [9]) was -1.06 (inactive); in assay [3] (setting [9]) it was -0.63 (inactive).

Take `CC[C@]1(O)CC[C@H]2[C@@H]3CCC4=CCCC[C@@H]4[C@H]3CC[C@@]21C` [Ethylestrenol]: the “CDA2-GFP sporulation assay sensitivity score” value in assay [1] (setting [4]) is 8.75 (active). In addition, the growth sensitivity score is 93.9 (active) in assay [2] (setting [4]) and 2.86 (active) in assay [3] (setting [4]).
